Screening results: PubChem, The Scripps Research Institute Molecular Screening Center
HTR5A inv ctr: HTR5A inverse agonism, opioid heterodimer counter-screen. HTR5A cell line, luminescence. 340,000 tested, 0.083% active. inhibition, % at 9.3 µM. P47898; in the data active = inhibition mostly above about 23%, no sharp cut-off; inactive = mostly below about 18%;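 note: 0% = cells with DMSO and 100% = no-cell wells with DMSO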
MOR-DOR inv ag: inverse agonist of human OPRM1-OPRD1 heterodimerization; cell-based MOR-DOR heterodimer luminescence, inverse agonism; AID 504357; 340,000 tested, 0.21% active; P35372+P41143; inhibition, % at 9.3 µM; in the data active = inhibition above about 22%, passing the limit was not always enough;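 note: 0% = cells with DMSO and 100% = wells without cells with DMSO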
Target sequence (P35372 whole entry, looked up): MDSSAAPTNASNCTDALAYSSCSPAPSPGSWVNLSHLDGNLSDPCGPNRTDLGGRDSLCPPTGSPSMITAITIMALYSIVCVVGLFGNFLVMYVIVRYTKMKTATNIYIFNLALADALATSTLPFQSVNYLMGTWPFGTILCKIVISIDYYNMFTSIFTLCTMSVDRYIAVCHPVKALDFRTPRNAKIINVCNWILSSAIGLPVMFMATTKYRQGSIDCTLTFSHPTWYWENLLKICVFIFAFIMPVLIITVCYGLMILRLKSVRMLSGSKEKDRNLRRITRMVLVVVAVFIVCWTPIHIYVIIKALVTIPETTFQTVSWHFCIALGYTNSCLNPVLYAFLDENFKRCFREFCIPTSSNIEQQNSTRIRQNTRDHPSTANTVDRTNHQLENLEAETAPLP
Target sequence (P41143 whole entry, looked up): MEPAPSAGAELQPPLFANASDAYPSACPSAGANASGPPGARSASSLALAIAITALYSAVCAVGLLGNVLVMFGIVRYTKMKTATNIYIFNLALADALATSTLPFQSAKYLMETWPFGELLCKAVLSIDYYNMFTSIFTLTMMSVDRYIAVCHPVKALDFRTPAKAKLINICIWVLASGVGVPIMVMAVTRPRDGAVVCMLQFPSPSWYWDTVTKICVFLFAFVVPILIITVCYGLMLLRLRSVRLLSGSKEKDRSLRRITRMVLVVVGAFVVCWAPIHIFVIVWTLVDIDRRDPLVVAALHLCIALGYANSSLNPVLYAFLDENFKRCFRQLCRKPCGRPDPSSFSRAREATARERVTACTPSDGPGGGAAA
OPRM1-OPRD1 ag: OPRM1-OPRD1 heterodimerization agonism; P35372+P41143; cells, luminescence; activation, % at 9.3 µM; 340,000 tested, 0.3% active; AID 504326; in the data active = activation above about 18%;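 note: 0% = vehicle-treated cells and 100% = reference agonist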
HTR2A ag: activates the mouse 5-HT2A serotonin receptor; P35363; activation, % at 7.6 µM; AID 624169; CHO-K1 mHTR2A beta-arrestin complementation, luminescence; percent of 30 µM serotonin response; 360,000 tested, 0.66% active;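 active = activation above a run cutoff, the mean activation of all tested compounds plus 3 SD, cut at about 14% in these data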;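 note: 0% = plate median of compound wells and 100% = 30 µM serotonin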
HTR5A ag: HTR5A agonism, opioid heterodimer counter-screen. P47898. HTR5A agonist assay, luminescence, cell-based. 340,000 tested, 0.61% active. activation, % at 9.3 µM; in the data active = activation mostly above about 9.5%, no sharp cut-off; inactive = mostly below about 7.6%;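 note: 0% = cells with vehicle only and 100% = reference agonist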
HGIII-sPLA2 inh: Blocks human group III sPLA2 activity; QFRET BODIPY PC-A2 liposome hydrolysis, fluorescence; 370,000 tested, 0.56% active; inhibition, % at 12.2 µM; Q9NZ20;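 active = inhibition above mean plus 3 SD of compounds lying within the high and low control bounds, cut at about 19% in these data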;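 note: 0% = median of test compound wells and 100% = no enzyme DMSO wells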
* hit, by the source's call; nt = not tested or not shown. Rows were chosen to be rich in hits. Some 2.2% of all compounds tested hit in one or more screens of this group.

SMILES | HTR5A inv ctr | MOR-DOR inv ag | OPRM1-OPRD1 ag | HTR2A ag | HTR5A ag | HGIII-sPLA2 inh
CC(=O)c1sc2nc(SCC(=O)NCCc3ccccc3)[nH]c(=O)c2c1C | -27 | 23 | -7 | 12 | 13* | -12
CC(C)(C)NCCC(O)c1cc(C(F)(F)F)nc2c(C(F)(F)F)cccc12 (stereo unspecified) | -2 | -52 | 10 | 5 | 0 | -11
O=C(CCl)N=c1sccn1Cc1ccc(Cl)cc1Cl | -4 | -384 | 77* | -1 | 53* | -3
Cc1ccc(-n2c(=O)[nH]c3c(C(N)=O)nc(-c4ccc(C)o4)nc32)cc1 | -41 | -18 | 3 | 4 | 11* | -15
COc1ccc(-c2csc3ncnc(N4CCN(c5ccccc5Cl)CC4)c23)cc1 | 14 | 6 | -1 | 7 | -2 | 0
CCC(C)Sc1ccc(-c2nc3ccc(C)cn3c2NCc2ccccc2)cc1OC (stereo unspecified) | -33 | -46 | 8 | -15 | 11* | nt
CC(C)(C)C(=O)N1CCC(O)(CS(=O)(=O)Cc2ccc(Cl)cc2)CC1 | -38 | 14 | -3 | 2 | 12* | 0
Cc1ccc(S(=O)(=O)NCc2ccc(C(=O)N3CCN(c4ccc([N+](=O)[O-])cc4)CC3)cc2)cc1 | 0 | -20 | 4 | 5 | 11* | -11
O=C(CCl)N=c1sccn1Cc1ccccc1Cl | -252 | -330 | 66* | 2 | 85* | -2
Cc1nc2ccccc2n1CC(=O)c1ccccc1 | -8 | 13 | -3 | -3 | 0 | -3
O=C(c1ccc(Cl)c(S(=O)(=O)NCc2ccco2)c1)N1CCN(c2ccccc2F)CC1 | -86 | 10 | -2 | -2 | 13* | -10
O=C(CSC(=S)N1CCCC1)NCCc1ccccc1 | -12 | 10 | -2 | -5 | 7 | 14
COCC(=O)Nc1ccc([N+](=O)[O-])cc1OC | 9 | 11 | -2 | -2 | -1 | 2
COc1ccc2c(c1)CCCN2C(=O)C1CCCN(S(=O)(=O)c2cccs2)C1 (stereo unspecified) | nt | nt | nt | nt | nt | -5
CC(=O)N1CCN(C(=O)c2ccc(S(=O)(=O)Nc3ccccc3C)cc2)CC1 | 2 | 8 | -2 | -6 | -1 | 0
Oc1cccc(Nc2c3ccccc3nc3ccccc23)c1 | -8 | 4 | -1 | -2 | 2 | 2
O=C(O)/C=C\C(=O)Nc1ccc(N2CCN(c3ccc(Cl)cc3)CC2)cc1 | -43 | -7 | 1 | 7 | 6 | 10
CCN(CC)CCN(C(=O)CCS(=O)(=O)c1ccccc1)c1nc2c(C)cc(C)cc2s1 | -29 | -32 | 5 | -13 | 13* | 3
Cc1nn(CCC(=O)N2CCN(S(=O)(=O)c3ccccc3)CC2)c(C)c1C | -13 | 5 | -1 | 1 | 5 | -1
Cc1nn(C(=O)c2nn(C)cc2[N+](=O)[O-])c(C)c1Br | -7 | 8 | -2 | 30* | 0 | -2
COc1ccc(CN2C(C(=O)NC3CCCC3)CSCCS2(=O)=O)cc1 (stereo unspecified) | nt | nt | nt | nt | nt | 14
O=C(Nc1ccc(-c2noc(COc3ccccc3Cl)n2)cc1)c1ccco1 | -21 | -11 | 3 | 1 | 12* | -9
O=C(N=Nc1c(O)[nH]c2ccccc12)Nc1ccccc1 | 1 | -3 | 1 | 5 | 0 | 4
Cc1ccc2nc(N(CCCN(C)C)C(=O)c3ccc(S(=O)(=O)N4CCOCC4)cc3)sc2c1 | -4 | 21 | -4 | -6 | 1 | -11
CC1(C)Oc2ccc(C(=O)N3CCCC3)cc2NC1=O | nt | nt | nt | nt | nt | 2
SMILES | HTR5A inv ctr | MOR-DOR inv ag | OPRM1-OPRD1 ag | HTR2A ag | HTR5A ag | HGIII-sPLA2 inh
Cc1nn(-c2ccccc2)c(Cl)c1CN(C(=O)CCl)c1ccc(Cl)cc1 | -50 | -361 | 67* | -3 | 50* | -6
COc1cc(Cl)c(C)cc1NC(=O)CNC(C)c1ccccc1OC (stereo unspecified) | 9 | 3 | -1 | 14 | 10* | -3
O=C(O)CCc1ccc(-c2ccccc2)n1Cc1ccco1 | -7 | -1 | 0 | -4 | 9.7* | 1
O=C(N/N=C/c1ccncc1)c1cc2ccccc2cc1O | 5 | 14 | -2 | -9 | -4 | -7
COc1ccccc1C(=O)OCC(=O)c1cccc([N+](=O)[O-])c1 | 8 | 19 | -4 | 1 | -2 | -1
O=C1C(=C(I)I)c2ccccc2-c2ccccc21 | -35 | -202 | 41* | -1 | 9 | -22
